About 83,000 compounds went through this panel and 20% of them were active in at least one assay; those are over-represented in the sample as a whole.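 Plates (96-well) were seeded with cells, treated with compound at one concentration, and incubated for 48 hours before percent growth was determined.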 Active and inactive are the calls of the source.

This experiment has as its system HCT-116 colon. Kind of experiment: NCI-60 one-dose screen, 48 h (100 = growth as untreated, 0 = no growth, -100 = all killed). The settings on record: 10 µM unless noted. The method, then:
Growth inhibition of the HCT-116 human tumor cell line is measured as a screen for anti-cancer activity. Cells are grown in 96 well plates and exposed to the test compound for 48 hours. Compounds are tested at a single concentration, which is 10^-5 M for most compounds. The reported endpoint is percent growth (GI% or GIPRCNT), where numbers from 0 - 100% represent growth inhibition, and numbers from -100% - 0 represent cell death. For example, a value of 40 represents 60% growth inhibition. A value of 0 means no net growth occurred over the course of the experiment. A value of -40 indicates 40% of cells at the beginning of the experiment died by the end of the experiment. A value of -100 means all cells are dead at the end of the experiment.
NCI-60 Human Tumor Cell Lines Screen was performed using the standard one-dose NCI protocol, which is described in more detail at https://dtp.cancer.gov/discovery_development/nci-60/default.htm.
Compounds with GIPRCNT values below 10 were considered active. Activity score was based on GIPRCNT using the following formula: […]
Score is 0 for GIPRCNT values of 100 or above, 50 for GIPRCNT values of 0, and 100 for GIPRCNT values of -100.
With `O=C(/C=C/c1ccc(-c2ccccc2)cc1)c1nc2ccccc2n1Cc1ccc(Br)cc1`, the growth is 24% (inactive). The figure for `N#Cc1ccc(/C=N/NC(=O)c2[nH]c3ccc(Br)cc3c2-c2ccccc2)o1` is 1.43% (active). The figure for `O=C(Cn1nc(-c2ccccc2)ccc1=O)N/N=C/c1ccc(N2CCOCC2)cc1` is 103% (inactive); for `O=c1oc2ccccc2cc1-c1csc(N2N=C(c3ccccc3)CC2c2ccc(N3CCOCC3)cc2)n1` (stereo not given) it is 109% (inactive). The figure for `COc1ccc(C2=NN(c3ccccc3)C(c3ccc(OC)c(OCc4ccccc4)c3)C2)cc1OC` (stereo not given) is 74.8% (inactive). With `CN(C)c1nc(NCCNS(=O)(=O)c2ccc(C3=Nc4c(N)nc(N)nc4NC(c4ccc(F)cc4)C3)cc2)nc(Nc2ccc(F)cc2)n1` (stereo not given), the growth was 30.6% (inactive).

As to `CN(C)CCn1c2ccccc2c2nc3cc4ccccc4cc3nc21`, the growth was -61.4% (active).

Regarding `Cc1ccc2c(N)c(C(=O)Nc3ccc(OC(F)(F)F)cc3)sc2n1`, the growth was 58.8% (inactive).

`COc1ccc(-c2ccc(SCC(=O)Nc3ccc(S(N)(=O)=O)cc3Br)nn2)cc1`: the growth is 79.4% (inactive). The result for `COc1cc2c(c(OC)c1OC)C(=O)CC(c1cccc(NC(=O)c3cc(N)ccc3Cl)c1)O2` (stereo not given) reads 34.7% (inactive); that for `C=C1CC[C@@H]2[C@]3(C)COC(c4cn[nH]c4-c4cccc(Br)c4)O[C@@H]3CC[C@@]2(C)[C@@H]1C/C=C1/C(=O)OCC1O` (stereo not given in full), -95.9% (active); that for `COc1ccc(/C=C/c2nc3ccccc3n3c(-c4ccc(Cl)cc4)nnc23)cc1`, 88.3% (inactive). The figure for `CC(=O)Nc1cccc(Nc2nccc(N[C@@H](C)c3ccccc3)n2)c1` is 9.73% (active); for `O=C(COc1ccc(NC(=O)Nc2ccccc2)cc1)N=Nc1c(O)[nH]c2ccc([N+](=O)[O-])cc12` it is -55.9% (active). The figure for `OCNc1ccc(-n2cnc3cc(-c4ccc(O)cc4)ccc32)cc1C(F)(F)F` is 22.6% (inactive); for `CCOC(=O)/C=C/c1cccc2c1C(=O)NC(C)(c1cc3cc(Br)ccc3oc1=O)N2` (stereo not given) it is 32.2% (inactive); for `CC(=O)Nc1ccc(-c2nc3cc(-c4ccc(O)cc4)ccc3n2C)cc1` it is 29% (inactive). Regarding `COc1ccc2[nH]cc(-c3nnc(N)nc3-c3cn(C)c4ncc(Br)cc34)c2c1`, the growth is 79.6% (inactive). The figure for `Cc1ccc(C(=O)C(c2c[nH]c3ccccc23)c2c[nH]c3ccccc23)cc1` is -62.3% (active).

Take `CN(C)c1nc(NCCNS(=O)(=O)c2ccc(C(=O)/C=C/c3ccc(F)cc3)cc2)nc(Nc2ccc(F)cc2)n1`: the growth is -86.8% (active). The result for `COc1ccc(CCC2c3c(cc4c(c3OC)OCO4)CCN2C)cc1` (stereo not given) reads -58.3% (active); that for `O=C(/C=C/c1cccc(OCc2ccccc2)c1)c1nc2ccccc2[nH]1`, -36.1% (active); that for `N#Cc1c(-c2cccc(Cl)c2Cl)cc(-c2c[nH]c3ccccc23)[nH]c1=O`, 18.3% (inactive). The figure for `CC(C)Sc1nc(NCCc2c[nH]c3ccccc23)c(C#N)c(-c2ccc(F)cc2)n1` is 3.83% (active); for `CSc1ccc(C(=O)Nc2ccc3nn(/C(C#N)=C/c4ccccn4)nc3c2)cc1` it is -93.8% (active). The figure for `N/C(=N\c1nc2ccccc2s1)NC(=O)Nc1ccccc1Br` is -51.4% (active); for `C=CC(=O)Nc1ccc(C)c(Oc2ccc(Cl)cc2)c1` it is 52.1% (inactive); for `Cc1cc2nc3c4ccccc4n(CCCN(C)C)c3nc2cc1C` it is 3.73% (active). Regarding `Cn1nc(C(F)(F)F)cc1-c1cc(Cl)c(COc2ccc(Cl)cc2)c(-c2ccc(Cl)c(C(F)(F)F)c2)c1O`, the growth is -62.2% (active). The figure for `O=C(NNc1nc2cc(F)ccc2n2c(CN3CCCCC3)ccc12)c1cnccn1` is -86.9% (active). Consider `COc1ccc([C@H](C)Nc2nc(Cl)nc3ccccc23)cc1`, for which the growth is 20.9% (inactive). The figure for `CC(=O)Oc1ccccc1C(=O)[Se]CC(=O)Nc1cccc(C(F)(F)F)c1` is -47.7% (active); for `COc1ccc(C(=O)/C=C/c2cc3c(cc2Br)OCO3)cc1S(N)(=O)=O` it is -98% (active); for `O=C1CCCc2cc(OCC(=O)N3CCCCC3)ccc2N1` it is 114% (inactive). The result for `Clc1cccc(N/N=C/c2c[nH]c3ccc(Br)cc23)n1` reads 8.25% (active).

Regarding `Cc1nc(Nc2ncc(C(=O)Nc3c(C)cccc3Cl)s2)cc(N2CCN(CCCNC(=O)COc3ccc(C4CCC(=O)NC4=O)cc3)CC2)n1` (stereo not given), the growth was 42.2% (inactive). With `C#CCOc1ccc(/C=N/Nc2nc(-c3ccc(Cl)cc3)cs2)cc1OC`, the growth was 48.1% (inactive). On to `Cc1cc2c(cc1Cl)C(=O)/C(=C/c1ccccc1)O2`, for which the growth was 18.1% (inactive).

In the case of `N#Cc1c(-c2ccccc2Cl)cc(-c2c[nH]c3ccccc23)[nH]c1=O`, the growth was 52.4% (inactive). As for `COc1cc(OC)c2c3nc4cc(C)c(C)cc4nc3n(CCN(C)C)c2c1`, the growth is 39.5% (inactive).

(Values after PubChem BioAssay (NCI).)
